“And” between values parts separate entries of the source, which are not always exact repeats. Equal values may be shown once. Results filed as inconclusive are left out. Where a call stands in place of a potency, no number is given. Some compounds were tested as several samples or in several runs, with calls that do not always agree. The source made the active and inactive calls. Calls follow the shape of the dose curve; as a rule, active = well fitted cell-killing curve with a large enough effect in the repeat runs; inconclusive = weak or mixed curves; inactive = no such curve, though single readings can be large or run the other way.
Potency is read from the fitted curve at half-maximal effect.

The nature of this test: qHTS assay to identify small molecule agonists of the peroxisome proliferator-activated receptor delta (PPARd) signaling pathway - cell viability counter screen (AID 743211). Also: nearly all actives have a fitted effect of over 55% in size. Conditions: PPARd-bla HEK293H viability, CellTiter-Glo luminescence, 17 h; series mostly up to 62.6 µM. From the text: U.S. Tox21 Program National Center for Advancing Translational Sciences [NCATS] NIH Chemical Genomics Center [NCGC] U.S. Environmental Protection Agency [EPA] National Institutes of Environmental Health Sciences [NIEHS] National Toxicology Program [NTP] U.S. Food and Drug Administration [FDA] Tox21 Assay Overview: The peroxisome proliferator-activated receptors (PPARs) are lipid-activated transcription factors of the nuclear receptor superfamily with three distinct subtypes namely PPAR alpha, PPAR delta (PPARd) and PPAR gamma. All these subtypes heterodimerizes with Retinoid X receptor (RXR) and have different physiological functions. […] To identify the compounds that activate PPAR-delta signaling, GeneBLAzer PPAR delta UAS-bla HEK293H cell line (Invitrogen, Carlsbad, CA, USA) containing a beta-lactamase reporter gene under the control of an Upstream Activator Sequence (UAS) was used to screen the Tox21 compound library. The cytotoxicity of the Tox21 compound library against the PPARd-bla cell line was tested in parallel by measuring the cell viability using CellTiter-Glo assay (Promega, Madison, WI) in the same wells.
Tox21 Assay Protocol Summary: PPARd-bla cells were dispensed at 3000 cells/6uL/well in 1536-well black wall/clear bottom plates using a Multidrop Combi (Thermo Fisher Scientific, Waltham, MA) dispenser. After the assay plates were incubated at 37 C and 5% CO2 for 5 h, 23 nL of compounds dissolved in DMSO, positive controls or DMSO only was transferred to the assay plate by a Pintool station (Kalypsys, San Diego, CA). The assay plates were incubated at 37C for 17 h. After 1 uL of LiveBLAzerTM B/G FRET substrate was added using a Bioraptr Flying Reagent Dispenser (FRD) workstation (Beckman Coulter, Indianapolis, IN, USA), the plates were incubated at room temperature for 2 h, and fluorescence intensity was measured by an Envision plate reader (PerkinElmer, Shelton, CT). For cell viability readout that measures cytotoxicity, 3 ul/well of CellTiter-Glo reagent was added into the assay plates using a Bioraptr FRD. After 30 min incubation at room temperature, the luminescence intensity in the plates was measured using a ViewLux plate reader (PerkinElmer).
Turning to `CCN(CC)C(=O)/C(Cl)=C(\C)OP(=O)(OC)OC`, the Potency entry was “inactive”. Next, `c1cc(OCC2CO2)ccc1Cc1ccc(OCC2CO2)cc1` (stereo not given): “inactive”; `COP(=S)(OC)Oc1cc(Cl)c(Cl)cc1Cl`: “inactive”; `c1ccc(N=Nc2ccccc2)cc1`: “inactive”. In the case of `N#Cc1cc(Br)c(O)c(Br)c1`, the Potency entry is “inactive”. Then `c1ccc(P(c2ccccc2)c2ccccc2)cc1`, with “inactive”. Then `c1nc[nH]n1`, with “inactive”; and `Nc1ccc(Cl)cc1N`, with “inactive”; and `Nc1cccnc1`, with “inactive”. Consider `CCC(=O)O[C@H]1CC[C@H]2[C@@H]3CCC4=CC(=O)CC[C@]4(C)[C@H]3CC[C@]12C`, for which the Potency was 49 µM (active) and inactive. Next, `Oc1cc(Cl)ccc1Cl`: “inactive”; `CCC(C)c1ccc(O)cc1` (stereo not given): “inactive”; `C#CCOS(=O)OC1CCCCC1Oc1ccc(C(C)(C)C)cc1` (stereo not given): “inactive and 24.5 µM (active)”. Regarding `CN(C)C(=O)Nc1ccc(Cl)cc1`, the Potency result is “inactive”. Then `Clc1nc(Cl)nc(Cl)n1`, with “inactive”; and `c1ccc(-c2cccc(-c3ccccc3)c2)cc1`, with “inactive”. Then `C=CCc1ccc(OC)cc1`, with “inactive”; and `CNC(=O)Oc1cccc2c1OC(C)(C)O2`, with “inactive”; and `O=C(Nc1ccc(Br)cc1)c1cc(Br)cc(Br)c1O`, with 6.14 µM (active) and 2.45 µM (active) and 8.41 µM (active). Then `Nn1cnnc1`, with “inactive”; and `Nc1ccc(-c2ccccc2)cc1`, with “inactive”; and `CNC(=O)N(C)c1nnc(C(C)(C)C)s1`, with “inactive”.

Take `N#CCCCl`: the Potency result is “inactive”. Consider `OCC(O)CO`, for which the Potency entry is “inactive”. Turning to `S=C1NCCN1`, the Potency entry is “inactive”. Next, `O=C(NC(=O)c1c(F)cccc1F)Nc1ccc(Cl)cc1`: “inactive”; `CCOc1cc(Oc2ccc(C(F)(F)F)cc2Cl)ccc1[N+](=O)[O-]`: “inactive”; `Oc1ccc(-c2ccccc2)cc1`: “inactive”. For the compound `C=C(C)C(=O)OCC1CO1` (stereo not given), the Potency result was “inactive”. Next, `CCN(N=O)C(N)=O`: “inactive”; `CCc1cccc(CC)c1N(COC)C(=O)CCl`: “inactive”; `NC(=S)Nc1ccccc1`: “inactive”. Next, `CCOP(=S)(OCC)O/N=C(\C#N)c1ccccc1`: “inactive”. Next, `Nc1ccc(Cl)c(Cl)c1`: “inactive”; `CC(C)(OOC(C)(C)c1ccccc1)c1ccccc1`: “inactive”; `Oc1cc(Cl)ccc1Oc1ccc(Cl)cc1Cl`: 20 µM (active) and 15 µM (active). Consider `CC(O)CCO` (stereo not given), for which the Potency entry is “inactive”.

Take `Brc1ccc(Oc2cc(Br)c(Br)cc2Br)c(Br)c1`: the Potency is 22 µM (active). Next, `CCC(C)(c1ccc(O)cc1)c1ccc(O)cc1`: 54.9 µM (active) and inactive; `CCN(CC)C(=O)SCc1ccc(Cl)cc1`: “inactive”.

Source of the values: PubChem BioAssay (Tox21).
